The whole screen tested about 340,000 compounds, of which about 2,100 (0.62%) were called active.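 Rule for the calls: active = first-screen hits whose inhibition reached a set limit at any dose in the follow-up dose series; inconclusive = inhibition above the set first-screen limit but never retested; inactive = the rest.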 Only a sample is shown. Measured potencies and affinities stand elsewhere.

This is an account of results in PubChem BioAssay AID624330 (Southern Research Specialized Biocontainment Screening …, 2012).

Sequence of Rac GTPase-activating protein 1 (Homo sapiens) (Q9H0H5 whole entry, looked up): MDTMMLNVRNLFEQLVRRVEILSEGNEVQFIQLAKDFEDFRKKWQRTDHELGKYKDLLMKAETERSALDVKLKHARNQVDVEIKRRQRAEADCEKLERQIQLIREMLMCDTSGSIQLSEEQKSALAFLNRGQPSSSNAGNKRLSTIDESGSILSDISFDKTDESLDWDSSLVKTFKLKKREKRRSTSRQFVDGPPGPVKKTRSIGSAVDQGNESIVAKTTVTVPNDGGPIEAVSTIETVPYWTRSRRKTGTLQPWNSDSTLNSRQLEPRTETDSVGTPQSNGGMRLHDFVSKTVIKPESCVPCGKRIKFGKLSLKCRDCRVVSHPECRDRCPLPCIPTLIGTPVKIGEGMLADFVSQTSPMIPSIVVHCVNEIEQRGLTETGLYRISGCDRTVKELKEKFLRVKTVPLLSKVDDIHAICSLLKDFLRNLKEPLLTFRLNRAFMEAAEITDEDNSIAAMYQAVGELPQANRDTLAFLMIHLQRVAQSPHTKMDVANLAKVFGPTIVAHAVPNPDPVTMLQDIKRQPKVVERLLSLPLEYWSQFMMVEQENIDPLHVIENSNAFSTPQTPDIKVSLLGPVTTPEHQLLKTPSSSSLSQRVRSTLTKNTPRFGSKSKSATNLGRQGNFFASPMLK

The test concerns the target Rac GTPase-activating protein 1 (Homo sapiens) (UniProt Q9H0H5). In words: MgcRacGAP GTPase-activating activity inhibitors, confirmation, biochemical, ADP Hunter fluorescence, primary and confirmatory (AID 624330).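 Note: fluorescence reports GDP produced by GAP-driven GTP hydrolysis.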 The note with it: MgcRacGAP-stimulated Rac1 GTP hydrolysis, at 30 µM, stronger effect = higher value, GST-tagged Rac1 F28L mutant substrate.
Broadly, the inhibition is the drop in the measured response relative to a control, in per cent. For the molecule `O=C(O)CCCN1C(=O)/C(=C\c2ccc(-c3nc4ccccc4s3)o2)SC1=S`, the inhibition is 10.4% (inactive).

`O=C(O)CCCN1C(=O)/C(=C/c2ccc(-c3nc4ccccc4s3)o2)SC1=S`: the inhibition is 11.9% (inactive).

Turning to `COc1ccc(NC(=O)CNC(c2ccccc2)c2ccccc2)cc1Cl`, the inhibition is 5.6% (inactive).

Consider `Cc1cccc(NC(=O)Cn2c(=O)oc3cc(S(=O)(=O)N4CCCC4)ccc32)n1`, for which the inhibition is 9.63% (inactive).

As to `CN(C)S(=O)(=O)Oc1ccc(Cl)cc1C(=O)Nc1ccc(F)cc1F`, the inhibition was 0.65% (inactive).

For `Cc1ccc(N=Cc2c(O)c3ccccc3oc2=O)c(C)c1`, the inhibition was 5.4% (inactive).

As to `Cc1ccc(F)cc1N=Cc1c(O)c2ccccc2oc1=O`, the inhibition was 7.61% (inactive).

In the case of `COc1ccccc1NC(=O)C(=O)N1N=C(C(C)C)CC1(O)C(F)(F)F` (stereo unspecified), the inhibition was -2.51% (inactive).

For the molecule `O=C(NCc1cccc(C(F)(F)F)c1)C1CC(c2ccc(C(F)(F)F)cc2)=NO1` (stereo unspecified), the inhibition is 7.21% (inactive).

`Cc1ccc(Nc2cc(C)nc3ncnn23)c(C)c1`: the inhibition is 7.05% (inactive).

Consider `Cc1ccc(C)c(N2CCN(CCCc3ccccc3)CC2)c1`, for which the inhibition was -8.46% (inactive).

As to `O=C(O)c1ccc(NC2=C/C(=N/S(=O)(=O)c3ccccc3)c3ccccc3C2=O)cc1`, the inhibition was 11.5% (inactive).

Regarding `O=C1C(Nc2ccccc2)=C/C(=N/S(=O)(=O)c2cccs2)c2ccccc21`, the inhibition is 13.2% (inactive).

For the molecule `CCc1ccc(S(=O)(=O)/N=C2\C=C(Nc3ccc(O)cc3)C(=O)c3ccccc32)cc1`, the inhibition was 10.1% (inactive).

With `Cc1ccc(NC2=C/C(=N/S(=O)(=O)c3cccs3)c3ccccc3C2=O)cc1`, the inhibition was 12.6% (inactive).

Regarding `Cc1ccc(NC2=C(Cl)C(=O)c3ccccc3C2=O)cc1`, the inhibition was 5.85% (inactive).

For `CCN(CC)c1ccc(NC2=C(Cl)C(=O)c3ccccc3C2=O)cc1`, the inhibition was 28.6% (inactive).

For `O=C1C(Cl)=C(NCCCO)C(=O)c2ccccc21`, the inhibition was 7.29% (inactive).

`CCNC1=C(Cl)C(=O)c2ccccc2C1=O`: the inhibition was 9.6% (inactive).

As for `CC(C)CN1CCC(=O)N([C@H](COc2ccccc2)c2ccccc2)CC1`, the inhibition is 12.8% (inactive).

For the molecule `O=C(CN1C2CCCC1CC(NC(=O)c1ccco1)C2)Nc1ccccc1` (stereo unspecified), the inhibition was 9.34% (inactive).

For the molecule `CN(CC(=O)Nc1cccc(F)c1)CC(=O)N(C)c1c(N)n(Cc2ccccc2)c(=O)[nH]c1=O`, the inhibition is 7.85% (inactive).

Take `CC(C)c1ccc(NC(=O)COC(=O)c2c[nH]c(=O)[nH]c2=O)cc1`: the inhibition was 6.27% (inactive).

For the molecule `Cc1ccc(C(=O)Nc2ncccc2O)cc1S(=O)(=O)N1CCCCC1`, the inhibition was -2.55% (inactive).

Turning to `Cc1csc(=O)n1CC(=O)OCC(=O)NCc1ccc(Cl)cc1Cl`, the inhibition was 8.92% (inactive).

Take `O=C(Nc1ccc(Cl)cc1)C(c1ccccc1)N1CCOCC1` (stereo unspecified): the inhibition was 1.96% (inactive).

With `COC1=C(Nc2ccc(C)cc2)C(=O)c2ccccc2C1=O`, the inhibition is 6.66% (inactive).

For the molecule `COC1=C(Nc2ccccc2)C(=O)c2ccccc2C1=O`, the inhibition was 11.3% (inactive).

With `Nc1nc(COc2ccc(Cl)cc2)cs1`, the inhibition is 5.42% (inactive).

As for `O=C(Nc1ccc2c(c1)OCCO2)C1CC(O)CN1C(=O)Nc1ccccc1` (stereo unspecified), the inhibition was 5.39% (inactive).

`Cc1cc(C(=O)NNC(=O)/C=C/c2ccccc2Cl)c(C)o1`: the inhibition is 6.81% (inactive).

On to `Cc1cc(C(=O)NNC(=O)/C=C/c2ccc(F)cc2)c(C)o1`, for which the inhibition is 0.14% (inactive).

For `COc1cccc(-c2cc(C(=O)Nc3cccnc3)no2)c1`, the inhibition was 3.22% (inactive).

With `Cc1c(Cl)cccc1NC(=S)NCc1cccs1`, the inhibition was 5.46% (inactive).

Consider `COCC(=O)NC1CCN(S(=O)(=O)c2ccc(C(=O)O)cc2)CC1`, for which the inhibition is 3.4% (inactive).

Take `COc1cc2cnc(-c3ccccc3)c(C(=O)c3ccc(F)cc3)c2cc1OC`: the inhibition was 6.22% (inactive).

Regarding `Cc1ccc(N=Nc2c(N)nn3c(C)cc(C)nc23)cc1`, the inhibition is 7.06% (inactive).

Turning to `Cc1cc(C)n2nc(N)c(N=Nc3ccc(Cl)cc3)c2n1`, the inhibition was 8.06% (inactive).

Regarding `Nc1nn2c(-c3ccccc3)cc(=O)[nH]c2c1N=Nc1ccc(Br)cc1`, the inhibition was 4.26% (inactive).

As to `Cc1cc(C)n2nc(N)c(N=Nc3ccccc3)c2n1`, the inhibition is 13.3% (inactive).

Take `COc1ccc(C(=O)NNC(=O)CSc2ccccc2)cc1`: the inhibition is 0.63% (inactive).

In the case of `Cc1ccc(N(CC(=O)N2CCN(C3CCCCC3)CC2)S(=O)(=O)c2cccnc2)cc1`, the inhibition is -4.65% (inactive).

For `N#CC(C#N)=C1C(=O)N(CCN2CCCCC2)c2ccccc21`, the inhibition was -11.4% (inactive).

With `O=C(CSc1nc(NS(=O)(=O)c2ccccc2)cc(=O)[nH]1)Nc1ccc(Cl)cc1`, the inhibition was -0.7% (inactive).

As for `NS(=O)(=O)c1ccc(CCNC(=O)CN2CCC(Cc3ccccc3)CC2)cc1`, the inhibition was 6.03% (inactive).

Take `NS(=O)(=O)c1ccc(NC(=S)N2CCC(Cc3ccccc3)CC2)cc1`: the inhibition was 18.2% (inactive).

`Cc1ccc(OCC(=O)NNC(=O)C2CC(=O)N(c3ccc4c(c3)OCCO4)C2)cc1` (stereo unspecified): the inhibition was 6.61% (inactive).

With `O=C(CCc1nnc(CCCCc2ccccc2)o1)NCc1cc(F)ccc1F`, the inhibition is 9.91% (inactive).

Turning to `Cn1c(CCC(=O)OCC(=O)Nc2ccc(Oc3ccccc3)cc2)nc(=O)c2ccccc21`, the inhibition is 2.65% (inactive).

Regarding `CC(C)Cc1n[nH]c(=O)[nH]1`, the inhibition is 4.75% (inactive).

As to `O=C1NC(=O)/C(=C/c2cccc(O)c2)N1`, the inhibition was 5.03% (inactive).

On to `COc1cc(/C=C2\SC(=N)N(c3ccc(F)cc3)C2=O)ccc1O`, for which the inhibition is 20.9% (inactive).

In the case of `CCN(CC)c1ccc(/C=C2\NC(=O)NC2=O)cc1`, the inhibition was 30.9% (inactive).

As to `COc1ccc(C=C2SC(=O)NC2=O)cc1OC`, the inhibition is 6.99% (inactive).

`COc1ccc(C=C2NC(=O)NC2=O)cc1O`: the inhibition was 10.9% (inactive).

In the case of `O=C1NC(=O)C(=Cc2ccccc2)N1`, the inhibition was -1.98% (inactive).

Consider `CC1(C)CC(=O)C(C=NCCN2CCN(C(=O)c3ccc(F)cc3)CC2)=C(O)C1`, for which the inhibition was 0.28% (inactive).

On to `COc1ccccc1CN1CC(C(=O)NCc2nccn2C)CCC1=O` (stereo unspecified), for which the inhibition was 10.1% (inactive).

Consider `COC(=O)[C@@]12CCCN1[C@H](c1ccc(-c3ccccc3)cc1)[C@H]1C(=O)N(C)C(=O)[C@H]12`, for which the inhibition was 8.21% (inactive).

In the case of `COc1ccc(CCNC(=O)Cn2ccc3c(OC)cccc3c2=O)cc1OC`, the inhibition is 8.24% (inactive).

With `CCOC(=O)C1=C(COC(=O)/C=C/c2cccc(Br)c2)NC(=O)NC1C` (stereo unspecified), the inhibition is 2.35% (inactive).
